Data from PubChem BioAssay (NCI).
About 83,000 compounds went through this panel and 20% of them were active in at least one assay; those are over-represented in the sample as a whole.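 48-hour exposure, single concentration, 96-well plates; percent growth endpoint where 0 means no net growth. Active: below 10.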 Calls of active or inactive are those of the source.

How the values were obtained:
Assay in all cases: NCI-60 one-dose screen, 48 h (100 = growth as untreated, 0 = no growth, -100 = all killed)
Settings in all cases: 10 µM unless noted
SR leukemia = test system: SR leukemia
RPMI-8226 leukemia = test system: RPMI-8226 leukemia
OVCAR-8 ovarian = test system: OVCAR-8 ovarian
OVCAR-5 ovarian = test system: OVCAR-5 ovarian
OVCAR-4 ovarian = test system: OVCAR-4 ovarian
SK-OV-3 ovarian = test system: SK-OV-3 ovarian
IGROV1 ovarian = test system: IGROV1 ovarian
OVCAR-3 ovarian = test system: OVCAR-3 ovarian
HS 578T breast = test system: HS 578T breast
NCI/ADR-RES ovarian = test system: NCI/ADR-RES ovarian

Measured: growth

O=S(c1ccccc1)c1ccc2nnnn2n1 (stereo not given)
inactive: SR leukemia 85.2% | RPMI-8226 leukemia 95.7% | OVCAR-8 ovarian 108% | OVCAR-5 ovarian 110% | OVCAR-4 ovarian 111% | SK-OV-3 ovarian 114% | IGROV1 ovarian 75.8% | OVCAR-3 ovarian 83.8% | HS 578T breast 97.7% | NCI/ADR-RES ovarian 106%

O=C1OC(N(Cc2ccc(Cl)cc2)c2ccccc2)c2ccccc21 (stereo not given)
inactive: SR leukemia 97.8% | RPMI-8226 leukemia 97.2% | OVCAR-8 ovarian 107% | OVCAR-5 ovarian 109% | OVCAR-4 ovarian 116% | SK-OV-3 ovarian 97.2% | IGROV1 ovarian 90.7% | OVCAR-3 ovarian 104% | HS 578T breast 108% | NCI/ADR-RES ovarian 105%

CC(=O)Oc1ccc(C(OC(C)=O)OC(C)=O)cc1
inactive: SR leukemia 88.8% | RPMI-8226 leukemia 107% | OVCAR-8 ovarian 114% | OVCAR-5 ovarian 108% | OVCAR-4 ovarian 117% | SK-OV-3 ovarian 97.6% | IGROV1 ovarian 109% | OVCAR-3 ovarian 103% | HS 578T breast 105% | NCI/ADR-RES ovarian 103%

CC(C)C(=O)Nc1nc2c(s1)CCCc1ccn(S(=O)(=O)c3ccccc3)c1-2
inactive: SR leukemia 84.3% | RPMI-8226 leukemia 87.5% | OVCAR-8 ovarian 101% | OVCAR-5 ovarian 99.2% | OVCAR-4 ovarian 104% | SK-OV-3 ovarian 87.4% | IGROV1 ovarian 107% | OVCAR-3 ovarian 107% | HS 578T breast 101% | NCI/ADR-RES ovarian 94.2%

O[C@@H]1CCO[C@H](c2ccc3ccccc3c2)C1
inactive: SR leukemia 95.7% | RPMI-8226 leukemia 96.4% | OVCAR-8 ovarian 106% | OVCAR-5 ovarian 110% | OVCAR-4 ovarian 105% | SK-OV-3 ovarian 108% | IGROV1 ovarian 107% | OVCAR-3 ovarian 106% | HS 578T breast 100% | NCI/ADR-RES ovarian 106%

Cc1nc(-c2ccc(Cl)cc2)ccc1NC(=O)Nc1cccc(C(F)(F)F)c1
inactive: SR leukemia 59.6% | RPMI-8226 leukemia 85.3% | OVCAR-8 ovarian 98.9% | OVCAR-5 ovarian 121% | OVCAR-4 ovarian 108% | SK-OV-3 ovarian 110% | IGROV1 ovarian 111% | OVCAR-3 ovarian 111% | HS 578T breast 103% | NCI/ADR-RES ovarian 98.1%

O=C(O)c1ccccc1C(=O)c1ccc(I)cc1
inactive: SR leukemia 101% | RPMI-8226 leukemia 97.7% | OVCAR-8 ovarian 107% | OVCAR-5 ovarian 107% | OVCAR-4 ovarian 109% | SK-OV-3 ovarian 96.4% | IGROV1 ovarian 98.4% | OVCAR-3 ovarian 107% | HS 578T breast 104% | NCI/ADR-RES ovarian 97.5%

CC(C)[C@@H]1NC(=O)[C@]2(C)CSC(=N2)c2ccnc(c2)CNC(=O)C[C@@H](/C=C/CCS)OC1=O
inactive: OVCAR-5 ovarian 18.2% | OVCAR-4 ovarian 27.3% | NCI/ADR-RES ovarian 29.8%
active: SR leukemia 7.26% | RPMI-8226 leukemia -18.5% | OVCAR-8 ovarian -3.79% | SK-OV-3 ovarian -7.53% | IGROV1 ovarian 0.54% | OVCAR-3 ovarian -6.18% | HS 578T breast 9.92%

O=C(NNC(=O)c1ccc([N+](=O)[O-])cc1)c1ccc([N+](=O)[O-])cc1
inactive: SR leukemia 99.1% | RPMI-8226 leukemia 95.5% | OVCAR-8 ovarian 112% | OVCAR-5 ovarian 102% | OVCAR-4 ovarian 93.8% | SK-OV-3 ovarian 96.1% | IGROV1 ovarian 112% | OVCAR-3 ovarian 104% | HS 578T breast 104% | NCI/ADR-RES ovarian 104%

COc1ccc(Cn2cc3c(c2-c2cc(OC)c(OC)c(OC)c2)CCc2c(CO)noc2-3)cc1
inactive: SR leukemia 22.2% | RPMI-8226 leukemia 21.7% | OVCAR-8 ovarian 22.4% | OVCAR-5 ovarian 56.6% | OVCAR-4 ovarian 68.9% | SK-OV-3 ovarian 39.9% | IGROV1 ovarian 40.8%
active: OVCAR-3 ovarian 5.3% | HS 578T breast 9.56% | NCI/ADR-RES ovarian 8.59%

c1ccc2nc(Cn3cc[n+](Cc4ccc5ccccc5n4)c3)ccc2c1
inactive: SR leukemia 47.8% | RPMI-8226 leukemia 29.6% | OVCAR-8 ovarian 76.2% | OVCAR-5 ovarian 86.9% | OVCAR-4 ovarian 33.7% | SK-OV-3 ovarian 86.9% | IGROV1 ovarian 68.3% | OVCAR-3 ovarian 52% | HS 578T breast 75.3% | NCI/ADR-RES ovarian 107%

C=CC(=O)NC(=O)Nc1ccccc1Cl
inactive: SR leukemia 39.8% | RPMI-8226 leukemia 21.4% | OVCAR-8 ovarian 84.5% | OVCAR-5 ovarian 111% | OVCAR-4 ovarian 103% | SK-OV-3 ovarian 87.3% | IGROV1 ovarian 88.2% | OVCAR-3 ovarian 68.7% | HS 578T breast 96.8% | NCI/ADR-RES ovarian 105%

C#C[C@@]1(O)[C@@H](CO)O[C@@H](n2cc(C(F)(F)F)c3c(N)ncnc32)[C@@H]1O
active: SR leukemia -6.19% | RPMI-8226 leukemia -33.6% | OVCAR-8 ovarian 2.43% | SK-OV-3 ovarian -7.5% | IGROV1 ovarian 2.75% | OVCAR-3 ovarian -2.07% | HS 578T breast -15.6% | NCI/ADR-RES ovarian 6.08%
inactive: OVCAR-5 ovarian 14.1% | OVCAR-4 ovarian 15.8%

O=c1c2ccccc2[nH]n1Cc1ccc2c(c1)OCO2
inactive: SR leukemia 115% | RPMI-8226 leukemia 90.5% | OVCAR-8 ovarian 104% | OVCAR-5 ovarian 95.7% | OVCAR-4 ovarian 105% | SK-OV-3 ovarian 112% | IGROV1 ovarian 111% | OVCAR-3 ovarian 104% | HS 578T breast 103% | NCI/ADR-RES ovarian 113%
